Whole data set: some 33,000 sequences, median “E-score (-0.5 to 0.5)” near -0.043, cut for the highest 2% near 0.37. This excerpt belongs to a sample that is enriched for the highest values.
target: T1, Upc2 (UniProt Q12151); assay: PBM E-score (8-mer binding enrichment) (E-score (-0.5 to 0.5)); higher = stronger / more preferred TF binding; details: protein concentration: 200 nM; construct: GST-full length
T1 sequence: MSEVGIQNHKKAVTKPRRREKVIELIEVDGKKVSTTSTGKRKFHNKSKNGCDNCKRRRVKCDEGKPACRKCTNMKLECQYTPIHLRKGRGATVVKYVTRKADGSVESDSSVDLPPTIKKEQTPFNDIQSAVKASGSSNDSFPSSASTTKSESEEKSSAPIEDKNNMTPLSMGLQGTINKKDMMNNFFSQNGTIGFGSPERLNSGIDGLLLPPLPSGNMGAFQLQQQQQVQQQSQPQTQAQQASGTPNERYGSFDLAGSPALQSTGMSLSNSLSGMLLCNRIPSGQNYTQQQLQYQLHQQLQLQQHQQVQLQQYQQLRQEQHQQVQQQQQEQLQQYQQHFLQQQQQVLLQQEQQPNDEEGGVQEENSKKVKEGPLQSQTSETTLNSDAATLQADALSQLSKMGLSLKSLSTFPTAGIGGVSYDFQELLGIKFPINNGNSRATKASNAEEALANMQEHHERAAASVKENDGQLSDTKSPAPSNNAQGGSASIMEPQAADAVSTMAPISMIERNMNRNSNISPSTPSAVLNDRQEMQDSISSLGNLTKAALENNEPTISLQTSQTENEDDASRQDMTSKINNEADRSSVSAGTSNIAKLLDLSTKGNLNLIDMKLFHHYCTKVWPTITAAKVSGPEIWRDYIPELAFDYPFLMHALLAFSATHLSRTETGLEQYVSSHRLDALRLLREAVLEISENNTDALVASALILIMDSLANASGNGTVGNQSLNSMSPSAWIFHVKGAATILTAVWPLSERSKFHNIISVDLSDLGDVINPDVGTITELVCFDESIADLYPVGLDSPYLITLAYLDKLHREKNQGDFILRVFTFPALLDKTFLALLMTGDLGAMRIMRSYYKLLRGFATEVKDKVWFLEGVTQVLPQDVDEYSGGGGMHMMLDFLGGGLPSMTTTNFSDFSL
Procedure, shortened: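 Full-length yeast transcription factors or their DNA-binding domains, GST-tagged and expressed with PURExpress, were applied at about 100-200 nM to universal all-10-mer Agilent arrays. These arrays had been made double-stranded by primer extension on fresh or once-stripped slides. Detection used fluorescent anti-GST, normalisation used masliner, and E-scores for ungapped eight-base words pooled with reverse complements came from the Universal PBM Analysis Suite.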

In order of falling “PBM E-score” value:
1. GTAAACGA  0.491
2. AAACGAGC  0.489
3. GCCGTATA  0.48
4. CCCGTATA  0.479
5. ACCGTATA  0.478
6. CCAAACGA  0.476
7. TCAAACGA  0.471
8. ACAAACGA  0.466
9. GAACGAGC  0.465
10. GCAAACGA  0.462
11. GAACGAGA  0.457
12. ATAAACGG  0.434
13. CGCTACGA  0.421
14. TAATCGTA  0.42
15. CTAAACGC  0.416
16. ACGACGGG  0.415
17. ACGACGTA  0.413
18. CTCTACGA  0.409
19. CAATCGTA  0.4
20. GAATCGTA  0.387
21. AAATCGTA  0.383
22. ACCGTATG  0.381
23. ACGACGAA  0.375
24. ACGACGGA  0.37
25. ACGACGAG  0.367
26. CCAAACGG  0.365
27. ACGACGTG  0.351
28. ACCGTATC  0.345
29. ATAAACGC  0.344
30. AGCTACGA  0.34
31. CCCGTATC  0.339
32. ACGACGGC  0.333
33. AAACGTAC  0.33
34. ACAAACGG  0.328
35. AACCGAGC  0.325
36. ATCTACGA  0.313
37. CAAAACGA  0.31
38. CCAAACGC  0.292
39. AATCGAGC  0.286
40. CAACGAGC  0.286
41. ACGGTATA  0.274
42. GCAAACGC  0.25
43. TAATCGAA  0.226
44. ACAAACGC  0.225
45. CCGACGTA  0.225
46. TATCCATA  0.2
47. GCCGTAGA  0.189
48. ACCGTAAG  0.185
49. ACCGTAGA  0.178
50. GTAAACTA  0.172
51. CGGTTACA  0.156
52. TAATCGGA  0.155
53. GCGGTATA  0.151
54. AAATCGTC  0.14
55. AAAACTAC  0.137
56. CGCTACGC  0.136
57. CGGGTATC  0.135
58. CGTGCACG  0.134
59. CGTCTAGA  0.121
60. AGTACTAC  0.119
61. AAAAACGG  0.117
62. TAACGTCA  0.0914
63. GGTCTGAA  0.0866
64. AATGTCGC  0.0832
65. AAATCGTG  0.0785
66. CCGACGAA  0.067
67. CATGTTAA  0.0636
68. CTCTACGC  0.0628
69. CGATTCGA  0.0594
70. GTAAACCA  0.0531
71. GAATCGTC  0.052
72. CCCCTATA  0.0494
73. CCGTCGAA  0.0446
74. GCGACGGA  0.0438
75. CGCAACGC  0.0437
76. AGTTGCGA  0.0264
77. GCACGAGA  0.0181
78. CTAAACTC  0.0155
79. AATCCAGG  0.0108
80. GCAAACAA  0.00753
81. CTACCATC  0.00378
82. GCACAAAC  0
83. GGACGAGA  -0.00291
84. CCGACGGA  -0.0042
85. CCCGTAGA  -0.00639
86. GGCTTTGA  -0.0097
87. ATAAACTG  -0.0103
88. GCACGAGC  -0.0167
89. TCGACGAA  -0.018
90. CCGGAGAC  -0.0181
91. CATTGCGA  -0.0248
92. CAAGACAA  -0.0401
93. ACCAGGAC  -0.0418
94. AAAAAGTT  -0.0419
95. AGCCTTGC  -0.0435
96. ATCCAGCG  -0.0436
97. TGAATGCA  -0.0537
98. GGGTATAA  -0.0582
99. GCACGCGA  -0.0589
100. AAAATGGC  -0.0658
101. GGCACCAA  -0.0665
102. AGTGGATC  -0.0691
103. ATAGGGAT  -0.0755
104. ATCAAATC  -0.078
105. TCAAACAA  -0.0805
106. AACAGATT  -0.0821
107. CTTAGATC  -0.0871
108. GGCCTCTA  -0.0932
109. GAATCGCA  -0.0934
110. ACACTACC  -0.098
111. ACCACCTC  -0.111
112. CCTGGCAA  -0.125
113. AAGAGTAG  -0.128
114. CATCTGGG  -0.133
115. GCCAGACC  -0.138
116. CAATGGCG  -0.141
117. CAATCGTC  -0.144
118. AGTCCAAT  -0.149
119. ATAGACAT  -0.151
120. CAATCGTG  -0.153
121. AGTCTATC  -0.159
122. ATCAGAGA  -0.167
123. AGGGGTCC  -0.168
124. CTTGAAGC  -0.183
125. ACCACACC  -0.185
126. ATGCACCA  -0.188
127. CCTCAGCA  -0.21
128. AGGTCTCA  -0.221
129. CACTCAGC  -0.223
130. CGCAGTCA  -0.228
131. GGCAGGAA  -0.24
132. CTGGCTCC  -0.252
133. TAGAATGA  -0.263
134. GGCACAAC  -0.279
135. AGGTTAGC  -0.3

— the supplement of paper PMC3334620
